This is an account of results in PubChem BioAssay (EPA / NIEHS).

Assay [1] in a line: ATG_PBREM_CIS: Attagene CIS-FACTORIAL HepG2 Assay for human Phenobarbital-responsive Enhancer Module (PBREM) (AID 2282955). To be noted: HepG2 PBREM cis-reporter, Attagene multiplexed transcription; actives raise or lower the signal. In outline: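 Cells were transfected with cis-element reporter units and treated for 24 h, after which RNA was extracted and reporter transcripts measured by RT-PCR and capillary electrophoresis.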

Assay [2] has as its target Paired box protein Pax-6 (Homo sapiens) (UniProt P26367). Description: ATG_Pax6_CIS: Attagene CIS-FACTORIAL HepG2 Assay for human Paired Box 6 (PAX6) (AID 2282956). To be noted: HepG2 CIS-FACTORIAL PAX6 reporter transcription, RNA readout; actives raise or lower the signal. In outline:
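DMSO-referenced bidirectional fits of reporter mRNA fluorescence; HepG2 with transient cis-promoter MRTUs, 24 h post-dose, RT-PCR plus capillary electrophoresis detection.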

The nature of assay [3]: ATG_PXRE_CIS: Attagene CIS-FACTORIAL HepG2 Assay for human Pregnane X Receptor Element (PXRE) (AID 2282957). To be noted: HepG2 Attagene CIS-FACTORIAL PXRE reporter, mRNA; actives raise or lower the signal. Put shortly:
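After a 24 h chemical incubation, total RNA from transfected HepG2 cells was reverse-transcribed and reporter cDNA amplified, FAM-labeled, HpaI-digested and sized by capillary electrophoresis. DMSO served as baseline for bidirectional curve fitting.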

Assay [4] is described as follows: ATG_PPRE_CIS: Attagene CIS-FACTORIAL HepG2 Assay for human Peroxisome Proliferator-activated Response Element (PPRE) (AID 2282958). To be noted: HepG2 PPRE cis-element reporter, Attagene transcription factor profiling; actives raise or lower the signal. In outline:
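In this cell-based multiplex, a PPRE cis element drives a reporter sequence in transiently transfected HepG2 cells. Following 24 h treatment, labeled cDNA amplicons are sized and quantified by capillary electrophoresis, with DMSO defining baseline.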

Assay [5] can be described thus: ATG_RORE_CIS: Attagene CIS-FACTORIAL HepG2 Assay for human RAR-related Orphan Receptor Element (RORE) (AID 2282959). To be noted: HepG2 Attagene cis-factorial RORE reporter, mRNA; actives raise or lower the signal. Put shortly:
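Endogenous factor activity at a cis response element is read as reporter transcript levels in HepG2 cells, 24 h post-dose. Transcripts are quantified by RT-PCR with capillary electrophoresis, and data fitted in both directions against DMSO.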

Assay [6] is described as follows: ATG_Sox_CIS: Attagene CIS-FACTORIAL HepG2 Assay for human SRY-box transcription factor (SOX) (AID 2282960). To be noted: HepG2 Attagene cis-factorial SOX reporter, mRNA; actives raise or lower the signal. In outline: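 Measures mRNA induction of a SOX1-associated reporter in HepG2 after 24 h dosing. Fluorescently labelled RT-PCR fragments are separated by capillary electrophoresis, and gain or loss relative to DMSO control is fitted.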

Assay [7] concerns the target Transcription factor Sp1 (Homo sapiens) (UniProt P08047). Nature of the assay: ATG_Sp1_CIS: Attagene CIS-FACTORIAL HepG2 Assay for human Specificity Protein 1 (Sp1) (AID 2282961). Conditions: HepG2 Sp1 cis-reporter transcription, actives raise or lower the signal. Put shortly: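 Cells: HepG2, transiently transfected with cis-regulated multiplexed reporters. Exposure: 24 h. Detection: reporter transcripts amplified, fluorescently labeled, restriction-digested and sized by capillary electrophoresis. Analysis: bidirectional fit relative to DMSO.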

A short description of assay [8]: ATG_SREBP_CIS: Attagene CIS-FACTORIAL HepG2 Assay for human Sterol Regulatory Element Binding (SREBP) (AID 2282962). To be noted: HepG2 Attagene cis-factorial SREBP reporter, mRNA; actives raise or lower the signal. In outline: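 In this cis-format assay, HepG2 liver cells express reporters controlled by promoter elements responsive to native transcription factors. Exposure lasts 24 h; reporter mRNA fluorescence from capillary electrophoresis gives the signal, fitted bidirectionally against DMSO.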

Assay [9] deals with Signal transducer and activator of transcription 3 (Homo sapiens) (UniProt P40763). Description: ATG_STAT3_CIS: Attagene CIS-FACTORIAL HepG2 Assay for human Signal Transducer and Activator of Transcription 3 (STAT3) (AID 2282963). To be noted: HepG2, Attagene cis-factorial STAT3 reporter transcription; actives raise or lower the signal. Put shortly: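 Readout: fluorescent reporter mRNA fragments resolved by capillary electrophoresis. Setup: HepG2 transfected with MRTUs reporting endogenous transcription-factor activity, dosed 24 h. Gain or loss of signal fitted bidirectionally against DMSO control.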

A short description of assay [10]: ATG_TA_CIS: Attagene CIS-FACTORIAL HepG2 Assay for human TA Basal Promoter (AID 2282964). Conditions: HepG2 Attagene CIS-factorial TA basal promoter reporter; actives raise or lower the signal. In outline: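 Read-out: fluorescent reporter-transcript fragments resolved by capillary electrophoresis after RT-PCR and HpaI digestion. Source: HepG2 cells carrying transiently transfected multi-reporter cis constructs, treated 24 h. Endpoint fitted bidirectionally relative to DMSO.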

Assay [11] can be described thus: ATG_TCF_b_cat_CIS: Attagene CIS-FACTORIAL HepG2 Assay for human T-Cell-Factor with beta-catenin (TCF/b-cat) (AID 2282965). To be noted: HepG2 TCF/beta-catenin cis-reporter transcription, actives raise or lower the signal. In outline: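 HepG2, transient MRTU transfection, cis-element-driven reporters (endogenous TFs). 24 h compound exposure. Readout: reporter mRNA by RT-PCR + 6-FAM primer extension, HpaI digest, capillary electrophoresis. Gain/loss fit vs DMSO baseline.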

Assay [12] can be described thus: ATG_TAL_CIS: Attagene CIS-FACTORIAL HepG2 Assay for human TAL Basal Promoter (AID 2282966).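 Also: background control endpoint measuring basal TAL promoter reporter mRNA not a specific factor.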 To be noted: HepG2 Attagene cis-factorial TAL promoter reporter; actives raise or lower the signal. Put shortly: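 Basal-promoter background-control endpoint from a multiplexed HepG2 reporter panel. Cells were exposed 24 h, then reporter mRNA was read by RT-PCR/CE fluorescence and fitted in both directions relative to DMSO.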

A short description of assay [13]: ATG_TGFb_CIS: Attagene CIS-FACTORIAL HepG2 Assay for human Transforming Growth Factor (TGF) (AID 2282967). Conditions: HepG2 Attagene CIS TGFb reporter, mRNA transcription; actives raise or lower the signal. Put shortly: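 Transient MRTU transfection of HepG2 (FuGene 6). Dose 24 h. TriZol RNA, oligo(dT) RT, PCR, 6-FAM primer extension, HpaI cut, CE. Bidirectional fit, DMSO = baseline.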

Assay [14] has as its target Nuclear receptor subfamily 1 group I member 3 (Homo sapiens) (UniProt Q14994). Nature of the assay: ATG_CAR_TRANS: Attagene TRANS-FACTORIAL HepG2 Assay for human Constitutive Androstane Receptor (CAR) (AID 2282969; active = hit-call score of the fitted dose curve at least 0.9, where 1 is the maximum;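 also: activators raise reporter mRNA above DMSO so AC50 marks induction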). Conditions: HepG2 Attagene TRANS-FACTORIAL CAR reporter. Put shortly: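 Transiently transfected HepG2, multiplex TRANS reporters (CAR-Gal4 chimera driving GAL4-UAS reporter). 24 h dosing. Readout: reporter transcript by RT-PCR + capillary electrophoresis, fluorescence intensity; positive direction vs DMSO.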

Assay [15] has as its target Estrogen receptor (Homo sapiens) (UniProt P03372). Nature of the assay: ATG_ERa_TRANS: Attagene TRANS-FACTORIAL HepG2 Assay for human Estrogen Receptor alpha (ERa) (AID 2282970; active = hit-call score of the fitted dose curve at least 0.9, where 1 is the maximum). Conditions: HepG2 Attagene TRANS ERa GAL4 reporter, mRNA. In outline:
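Gal4-fusion ERa transactivation, measured as reporter transcript level in transiently transfected HepG2 cells. Exposure 24 h; RT-PCR plus capillary electrophoresis with fluorescence detection.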

Assay [16] concerns the target Steroid hormone receptor ERR1 (Homo sapiens) (UniProt P11474). Description: ATG_ERRa_TRANS: Attagene TRANS-FACTORIAL HepG2 Assay for human Estrogen-Related Receptor alpha (ERRa) (AID 2282971; active = hit-call score of the fitted dose curve at least 0.9, where 1 is the maximum). Conditions: HepG2 Attagene TRANS reporter, ERRa transactivation. Put shortly: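 HepG2 cells transiently transfected with GAL4-UAS reporter units and chimeric NR-Gal4 constructs; after 24 hour compound incubation, reporter mRNA quantified by RT-PCR, fluorescent labelling and capillary electrophoresis, gain of signal versus DMSO.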

In assay [17] the target is X-box-binding protein 1 (Homo sapiens) (UniProt P17861). Description: ATG_Xbp1_CIS: Attagene CIS-FACTORIAL HepG2 Assay for human X-box Binding Protein 1 (XBP1) (AID 2282972). To be noted: HepG2 XBP1 cis-element reporter, Attagene multiplex; actives raise or lower the signal. In outline:
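Changes in reporter transcript abundance, read by RT-PCR and capillary electrophoresis, reflect endogenous transcription factor activity. Transfected HepG2 cells received compound for 24 hours; DMSO defined baseline for bidirectional analysis.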

Assay [18] in a line: ATG_GAL4_TRANS: Attagene TRANS-FACTORIAL HepG2 Assay for GAL4 (Internal Marker) (AID 2282976; active = hit-call score of the fitted dose curve at least 0.9, where 1 is the maximum). To be noted: HepG2 Attagene TRANS GAL4 internal marker reporter. Put shortly: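 Background-control readout: GAL4-UAS reporter transcript in transiently transfected HepG2 cells after 24 h compound exposure. Measured by RT-PCR, 6-FAM primer extension, HpaI digest and capillary electrophoresis; gain-of-signal fit versus DMSO.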

Assay [19] in a line: ATG_VDRE_CIS: Attagene CIS-FACTORIAL HepG2 Assay for human Vitamin D Receptor Element (VDRE) (AID 2282968). To be noted: HepG2 VDRE cis-reporter transcription, actives raise or lower the signal. In outline:
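Transient MRTU transfection of HepG2, 24 h compound exposure. Readout: reporter transcripts via RT-PCR and capillary electrophoresis, fluorescence. Bidirectional fit vs DMSO.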

Assay [20] can be described thus: ATG_M_19_TRANS: Attagene TRANS-FACTORIAL HepG2 Assay for M19 Transcription Factor (Internal Marker) (AID 2282974; active = hit-call score of the fitted dose curve at least 0.9, where 1 is the maximum). To be noted: HepG2 Attagene TRANS-FACTORIAL M19 internal marker reporter. In outline:
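Reporter mRNA induction was measured in transfected HepG2 cells 24 h after dosing. Endpoint fitted upward relative to DMSO and serves as a background control within the multiplexed TRANS panel.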

The structures appear in SMILES notation. Inconclusive results are not listed. Active and inactive are the calls of the source. The calls were made as follows, unless noted: active = hit-call score of the fitted dose curve at least 0.9, where 1 is the maximum; inactive = score below 0.9.

Sequence of Estrogen receptor (Homo sapiens) (P03372 whole entry, looked up, the tested form may be a part): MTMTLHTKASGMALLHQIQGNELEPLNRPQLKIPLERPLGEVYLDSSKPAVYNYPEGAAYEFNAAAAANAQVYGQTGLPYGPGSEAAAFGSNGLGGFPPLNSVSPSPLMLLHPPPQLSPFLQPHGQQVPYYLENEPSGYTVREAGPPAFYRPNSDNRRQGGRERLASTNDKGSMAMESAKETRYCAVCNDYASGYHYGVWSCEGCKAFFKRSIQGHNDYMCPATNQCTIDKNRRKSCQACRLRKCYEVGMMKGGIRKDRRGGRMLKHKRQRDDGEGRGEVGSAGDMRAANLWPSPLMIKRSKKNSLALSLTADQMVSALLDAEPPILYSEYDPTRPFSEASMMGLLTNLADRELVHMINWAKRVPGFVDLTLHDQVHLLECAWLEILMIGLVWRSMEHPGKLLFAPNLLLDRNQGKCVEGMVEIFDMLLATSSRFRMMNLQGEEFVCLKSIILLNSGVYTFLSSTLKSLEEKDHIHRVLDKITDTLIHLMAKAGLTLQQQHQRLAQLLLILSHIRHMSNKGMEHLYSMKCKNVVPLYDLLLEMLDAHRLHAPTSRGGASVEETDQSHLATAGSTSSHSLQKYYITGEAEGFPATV
Sequence of Paired box protein Pax-6 (Homo sapiens) (P26367 whole entry, looked up): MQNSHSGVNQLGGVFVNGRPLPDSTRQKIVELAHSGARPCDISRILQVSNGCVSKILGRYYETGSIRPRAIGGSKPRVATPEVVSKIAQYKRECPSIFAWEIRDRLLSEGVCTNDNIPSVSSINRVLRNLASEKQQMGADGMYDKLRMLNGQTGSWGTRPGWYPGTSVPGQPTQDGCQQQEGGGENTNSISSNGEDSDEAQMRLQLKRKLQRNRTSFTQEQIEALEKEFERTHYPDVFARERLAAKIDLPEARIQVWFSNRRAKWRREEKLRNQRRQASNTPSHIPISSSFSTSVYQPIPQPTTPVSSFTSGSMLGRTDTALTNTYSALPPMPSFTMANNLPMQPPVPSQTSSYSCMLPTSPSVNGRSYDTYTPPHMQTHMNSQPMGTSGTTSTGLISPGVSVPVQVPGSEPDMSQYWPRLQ
Sequence of X-box-binding protein 1 (Homo sapiens) (P17861 whole entry, looked up): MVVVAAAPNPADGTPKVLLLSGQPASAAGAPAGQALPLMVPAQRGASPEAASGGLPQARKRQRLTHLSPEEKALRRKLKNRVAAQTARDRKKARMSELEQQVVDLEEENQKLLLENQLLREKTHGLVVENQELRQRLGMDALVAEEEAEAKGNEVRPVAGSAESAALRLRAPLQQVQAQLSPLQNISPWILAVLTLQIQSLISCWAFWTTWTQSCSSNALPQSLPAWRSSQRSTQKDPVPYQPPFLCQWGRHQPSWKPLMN
Sequence of Signal transducer and activator of transcription 3 (Homo sapiens) (P40763 whole entry, looked up, the tested form may be a part): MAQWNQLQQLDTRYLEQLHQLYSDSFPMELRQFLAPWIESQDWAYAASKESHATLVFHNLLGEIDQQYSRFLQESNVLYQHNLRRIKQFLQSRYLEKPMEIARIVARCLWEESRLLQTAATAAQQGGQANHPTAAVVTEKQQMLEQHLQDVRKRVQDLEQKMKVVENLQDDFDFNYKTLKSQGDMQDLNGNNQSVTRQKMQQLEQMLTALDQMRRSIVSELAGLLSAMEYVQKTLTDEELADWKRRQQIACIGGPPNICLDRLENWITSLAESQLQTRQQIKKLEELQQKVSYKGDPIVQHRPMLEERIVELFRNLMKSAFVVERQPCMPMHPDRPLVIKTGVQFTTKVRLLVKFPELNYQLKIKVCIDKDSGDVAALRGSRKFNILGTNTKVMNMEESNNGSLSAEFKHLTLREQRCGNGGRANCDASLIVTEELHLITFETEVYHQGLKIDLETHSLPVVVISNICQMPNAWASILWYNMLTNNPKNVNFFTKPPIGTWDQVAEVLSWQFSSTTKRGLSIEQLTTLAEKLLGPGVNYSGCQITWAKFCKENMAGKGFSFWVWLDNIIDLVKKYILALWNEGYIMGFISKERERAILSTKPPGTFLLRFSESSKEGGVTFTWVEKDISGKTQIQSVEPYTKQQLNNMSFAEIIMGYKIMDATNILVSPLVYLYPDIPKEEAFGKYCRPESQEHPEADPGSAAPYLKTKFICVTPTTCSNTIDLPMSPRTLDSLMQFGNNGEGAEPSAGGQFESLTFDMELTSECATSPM
Sequence of Transcription factor Sp1 (Homo sapiens) (P08047 whole entry, looked up): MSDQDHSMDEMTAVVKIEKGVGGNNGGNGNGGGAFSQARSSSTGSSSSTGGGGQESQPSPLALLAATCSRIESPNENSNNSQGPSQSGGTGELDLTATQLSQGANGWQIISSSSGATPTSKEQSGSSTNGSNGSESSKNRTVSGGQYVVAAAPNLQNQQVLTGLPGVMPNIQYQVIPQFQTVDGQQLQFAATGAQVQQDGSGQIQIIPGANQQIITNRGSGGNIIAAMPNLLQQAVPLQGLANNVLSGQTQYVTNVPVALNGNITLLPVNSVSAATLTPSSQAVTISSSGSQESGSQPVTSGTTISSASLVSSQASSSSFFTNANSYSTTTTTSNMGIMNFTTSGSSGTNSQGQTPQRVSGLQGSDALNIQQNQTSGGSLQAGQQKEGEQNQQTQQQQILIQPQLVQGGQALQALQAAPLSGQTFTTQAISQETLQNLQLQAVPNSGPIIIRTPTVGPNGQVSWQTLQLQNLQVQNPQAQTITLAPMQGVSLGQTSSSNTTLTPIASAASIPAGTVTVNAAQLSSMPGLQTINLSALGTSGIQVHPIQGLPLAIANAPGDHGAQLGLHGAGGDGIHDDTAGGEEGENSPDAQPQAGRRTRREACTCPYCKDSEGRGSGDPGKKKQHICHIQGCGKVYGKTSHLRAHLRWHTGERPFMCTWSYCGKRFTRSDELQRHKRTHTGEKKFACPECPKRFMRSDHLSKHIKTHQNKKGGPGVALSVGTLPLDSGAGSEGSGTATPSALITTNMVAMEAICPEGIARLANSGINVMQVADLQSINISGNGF
Sequence of Nuclear receptor subfamily 1 group I member 3 (Homo sapiens) (Q14994 whole entry, looked up, the tested form may be a part): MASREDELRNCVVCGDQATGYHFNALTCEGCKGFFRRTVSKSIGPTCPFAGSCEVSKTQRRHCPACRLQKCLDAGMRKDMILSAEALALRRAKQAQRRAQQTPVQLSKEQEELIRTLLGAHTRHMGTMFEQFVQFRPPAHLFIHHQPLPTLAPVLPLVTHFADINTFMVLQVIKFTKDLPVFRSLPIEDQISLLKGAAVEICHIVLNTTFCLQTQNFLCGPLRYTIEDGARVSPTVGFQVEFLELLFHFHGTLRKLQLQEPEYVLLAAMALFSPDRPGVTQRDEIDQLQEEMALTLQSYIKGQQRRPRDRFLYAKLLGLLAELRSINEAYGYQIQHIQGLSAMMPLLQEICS
Sequence of Steroid hormone receptor ERR1 (Homo sapiens) (P11474 whole entry, looked up, the tested form may be a part): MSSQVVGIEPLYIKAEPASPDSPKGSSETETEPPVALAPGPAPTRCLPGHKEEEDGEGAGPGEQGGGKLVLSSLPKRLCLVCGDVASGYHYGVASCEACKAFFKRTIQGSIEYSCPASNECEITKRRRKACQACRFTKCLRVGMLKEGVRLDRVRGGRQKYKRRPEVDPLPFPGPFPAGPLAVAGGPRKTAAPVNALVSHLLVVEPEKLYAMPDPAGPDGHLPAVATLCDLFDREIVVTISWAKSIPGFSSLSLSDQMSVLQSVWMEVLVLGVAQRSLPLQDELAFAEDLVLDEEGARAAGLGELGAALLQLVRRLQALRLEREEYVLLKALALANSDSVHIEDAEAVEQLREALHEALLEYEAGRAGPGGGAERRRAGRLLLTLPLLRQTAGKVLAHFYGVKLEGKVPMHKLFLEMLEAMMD

Consider `C=CCCCCCCCCC=O`, for which the result in assay [1], in assay [2], in assay [5], in assay [6], in assay [7] and in assay [8] was inactive. For the same molecule, the result in assay [9], in [10], in assay [11], in assay [12], in assay [13] and in assay [14] was inactive. Moreover, the result in assay [15], in assay [16], in assay [17] and in assay [18] was inactive. Further, the values for the AC50 in assay [3] and in assay [4] were 100 µM (active) and 64.2 µM (active), respectively.

Regarding `O=C(O)CCC(=O)O`, the outcome in assay [1], in [2], in assay [3], in [4], in assay [5] and in [6] was inactive. Moreover, the molecule was classed as inactive in assay [7], in assay [8], in [9], in assay [10], in assay [11] and in assay [12]. Also, the outcome in assay [13], in assay [19], in [15], in assay [17], in assay [20] and in [18] was inactive.

For `CCc1occc(=O)c1O`, the result in [1], in assay [2], in assay [4], in [5], in assay [6] and in assay [7] was inactive. In addition, the molecule was called inactive in assay [8], in [9], in [10], in [11], in assay [12] and in assay [13]. In addition, the molecule was classed as inactive in [15], in assay [17] and in [18]. Besides, the concentration at half-maximal activity (AC50) (in general, the concentration giving half of the maximal activity seen) in assay [3] is 28.4 µM (active).

For `Nc1cccc(N)n1`, the outcome in assay [1], in assay [2], in [3], in assay [4], in [5] and in assay [6] was inactive. Also, the outcome in [7], in assay [8], in assay [9], in assay [10], in assay [11] and in assay [12] was inactive. For the same molecule, the call in assay [13], in [17], in assay [20] and in [18] was inactive.
